Results on 20 molecules are retold here after PubChem BioAssay.

Usually inhibition stands for the drop in the measured response relative to a control, in per cent.

Values without a mark were called inactive. For some of these results: Measured potencies and affinities stand elsewhere. The source made the active and inactive calls. Unless noted, no rule for the calls is given here.

A short description of test [1]: antimalarial activity against Dd2 strain (AID 2302;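 active = growth inhibition above 50% at the single 2 µM test dose, taken to imply half-maximal potency below 2 µM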;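 also: 0% = DMSO untreated growth and 100% = chloroquine plus artemisinin killed control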). The following applies: P. falciparum Dd2 in RBCs, LDH growth readout, 72 h; at 2 µM; stronger effect = higher value.
Test [2] can be described thus: HepG2 cytotoxicity, primary screen, cytotoxicity control for P. falciparum antimalarial project, cell-based, ATP luminescence (AID 2303;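 active = inhibition above 50%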;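 also: 0% = DMSO wells and 100% = digitonin-killed cells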). The note with it: HepG2 viability, 24-48 h, at 10 µM, stronger effect = higher value.
Test [3] has as its target L-lactate dehydrogenase (Plasmodium falciparum (isolate CDC / Honduras)) (UniProt Q27743). The test is described as follows: PfLDH activity inhibition – cell lysate, 3D7 strain, counter-screen for P. falciparum growth inhibition project (AID 2304).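 Also: 0% = vehicle and 100% = reference inhibitor.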 The note with it: P. falciparum 3D7 crude extract, LDH APAD/NBT absorbance; at 2 µM; stronger effect = higher value. Background: Counterscreens check selectivity or assay interference.

Test [4] is described as follows: inhibition of 3D7 malaria parasite growth – strain 3D7 (AID 2306).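 Also: 0% = DMSO wells and 100% = chloroquine plus artemisinin control wells.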 The note with it: P. falciparum 3D7 erythrocytic growth, LDH absorbance, 72 h; at 2 µM; stronger effect = higher value.
The target of test [5] is Calcium-dependent protein kinase 1 (Plasmodium falciparum (isolate 3D7)) (UniProt P62344). The test is described as follows: PfCDPK1 kinase inhibitors, biochemical, TCAMS library (AID 1159585; cut-off not given, nearly all actives have IC50 up to about 0.98 µM;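 also: inhibitors leave more ATP so luminescence rises with inhibition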). The note with it: recombinant PfCDPK1, Kinase-Glo ATP depletion luminescence. For orientation: In Kinase-Glo more light means more ATP remaining.
Test [6] concerns the target Plasmodium falciparum protein kinase 6 (PK6, PF3D7_1337100) (UniProt Q8IDW1). Kind of test: PfPK6 kinase inhibitors, biochemical, TCAMS library (AID 1159586). The note with it: recombinant PfPK6, Kinase-Glo ATP depletion luminescence.
The target of test [7] is Protein kinase 7 (PK7), Plasmodium falciparum 3D7 (PF3D7_0213400) (UniProt Q7YTF7). The test is described as follows: inhibition of Plasmodium PK7 catalytic activity – biochemical, TCAMS antimalarial set, Kinase-Glo luminescence (AID 1159587). The following applies: recombinant PfPK7, Kinase-Glo ATP depletion luminescence.
The target of test [8] is Calcium-dependent protein kinase 4 (Plasmodium falciparum (isolate 3D7)) (UniProt Q8IBS5). Kind of test: PfCDPK4 kinase inhibitors, biochemical, TCAMS library (AID 1159588; cut-off not given, nearly all actives have IC50 up to about 0.91 µM). The following applies: recombinant PfCDPK4, Kinase-Glo ATP depletion luminescence.
Chain of Calcium-dependent protein kinase 4 (Plasmodium falciparum (isolate 3D7)) (Q8IBS5 whole entry, looked up): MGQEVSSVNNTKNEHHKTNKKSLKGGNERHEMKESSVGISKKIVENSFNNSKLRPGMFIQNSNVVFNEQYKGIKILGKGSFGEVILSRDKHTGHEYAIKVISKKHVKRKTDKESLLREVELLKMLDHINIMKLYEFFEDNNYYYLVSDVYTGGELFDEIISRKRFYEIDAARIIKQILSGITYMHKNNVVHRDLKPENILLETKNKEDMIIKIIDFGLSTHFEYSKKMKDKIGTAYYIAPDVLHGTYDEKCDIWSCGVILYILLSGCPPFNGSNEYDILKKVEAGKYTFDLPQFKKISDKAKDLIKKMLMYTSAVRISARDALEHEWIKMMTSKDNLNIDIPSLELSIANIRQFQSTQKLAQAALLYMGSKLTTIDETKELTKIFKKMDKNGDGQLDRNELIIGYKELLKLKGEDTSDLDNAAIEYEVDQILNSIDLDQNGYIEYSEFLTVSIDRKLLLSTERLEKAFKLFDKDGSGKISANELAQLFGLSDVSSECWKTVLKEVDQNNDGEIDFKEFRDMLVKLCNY

Chain of L-lactate dehydrogenase (Plasmodium falciparum (isolate CDC / Honduras)) (Q27743 whole entry, looked up): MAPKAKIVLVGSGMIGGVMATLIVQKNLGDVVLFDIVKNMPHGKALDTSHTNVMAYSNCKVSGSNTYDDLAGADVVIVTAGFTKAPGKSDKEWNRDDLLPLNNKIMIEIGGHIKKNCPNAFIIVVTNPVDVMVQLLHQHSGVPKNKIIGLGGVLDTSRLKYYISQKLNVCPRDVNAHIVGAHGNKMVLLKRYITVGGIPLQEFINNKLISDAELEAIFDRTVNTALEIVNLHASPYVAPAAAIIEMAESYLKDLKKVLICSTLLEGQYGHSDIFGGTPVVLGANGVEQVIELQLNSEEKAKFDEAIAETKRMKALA
Chain of Protein kinase 7 (PK7), Plasmodium falciparum 3D7 (PF3D7_0213400) (Q7YTF7 1-343): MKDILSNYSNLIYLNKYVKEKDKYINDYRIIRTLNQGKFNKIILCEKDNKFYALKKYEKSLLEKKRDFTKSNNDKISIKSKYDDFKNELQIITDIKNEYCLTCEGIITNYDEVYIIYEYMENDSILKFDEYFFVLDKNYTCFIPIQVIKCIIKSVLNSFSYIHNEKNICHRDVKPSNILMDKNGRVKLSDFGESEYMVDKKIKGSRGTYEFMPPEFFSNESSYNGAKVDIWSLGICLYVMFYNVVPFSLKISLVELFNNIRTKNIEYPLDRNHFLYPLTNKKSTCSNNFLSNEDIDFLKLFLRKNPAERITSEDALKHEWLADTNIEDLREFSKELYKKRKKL
Chain of Calcium-dependent protein kinase 1 (Plasmodium falciparum (isolate 3D7)) (P62344 whole entry, looked up): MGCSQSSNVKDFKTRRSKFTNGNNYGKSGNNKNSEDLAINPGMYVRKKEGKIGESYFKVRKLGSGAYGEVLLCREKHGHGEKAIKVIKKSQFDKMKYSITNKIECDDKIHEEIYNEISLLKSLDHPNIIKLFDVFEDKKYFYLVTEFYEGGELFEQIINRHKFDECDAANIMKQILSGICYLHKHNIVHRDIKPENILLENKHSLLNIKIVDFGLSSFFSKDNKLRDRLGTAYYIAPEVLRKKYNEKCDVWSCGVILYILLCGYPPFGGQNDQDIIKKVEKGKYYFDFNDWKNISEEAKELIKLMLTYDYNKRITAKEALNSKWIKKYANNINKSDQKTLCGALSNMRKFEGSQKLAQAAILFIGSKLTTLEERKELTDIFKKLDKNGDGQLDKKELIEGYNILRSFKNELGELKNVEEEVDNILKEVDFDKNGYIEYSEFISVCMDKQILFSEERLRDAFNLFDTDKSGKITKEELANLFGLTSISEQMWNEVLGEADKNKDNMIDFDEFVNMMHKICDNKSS
Chain of Plasmodium falciparum protein kinase 6 (PK6, PF3D7_1337100) (Q8IDW1 1-305): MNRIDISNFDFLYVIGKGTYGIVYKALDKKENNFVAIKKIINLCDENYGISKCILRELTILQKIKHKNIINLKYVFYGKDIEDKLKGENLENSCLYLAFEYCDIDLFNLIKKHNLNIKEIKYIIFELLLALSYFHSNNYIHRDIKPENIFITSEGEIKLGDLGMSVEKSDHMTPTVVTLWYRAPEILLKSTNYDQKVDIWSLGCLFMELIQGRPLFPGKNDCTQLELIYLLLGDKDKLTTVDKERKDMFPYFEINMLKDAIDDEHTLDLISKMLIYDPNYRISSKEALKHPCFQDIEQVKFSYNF

For `CCc1cn(C)c2c(N3CCCC3=O)cc(C(=O)N[C@@H](Cc3ccccc3)[C@H](O)CNC(C)(C)CCCC(C)C)cc12`, the growth inhibition in test [1] is 98% (active); in test [4] it was 97% (active). The figures for the inhibition in test [2] and in test [3] were 15% and -4%, respectively. Also, the result in test [5], in test [6], in test [7] and in test [8] was inactive.
As for `CC(C)c1cc(C(=O)N[C@@H](Cc2ccccc2)[C@H](O)CNC2CCCCC2)cc(N2CCCC2=O)c1`, the growth inhibition in test [1] is 98% (active); in test [4] it was 101% (active). Further, the inhibition is -11% in test [2] and 5% in test [3]. Also, the outcome in test [5], in test [6], in test [7] and in test [8] was inactive.
Consider `O=C(c1ccc(Cl)cc1Cl)N1CCCC(C(F)(F)F)C1` (stereo not given), for which the growth inhibition in test [1] was 47%; in test [4], 95% (active). The values for the inhibition in test [2] and in test [3] were 6% and 3%, respectively. Further, the result in test [5], in test [6], in test [7] and in test [8] was inactive.
In the case of `O=C(c1cc(C(=O)NC2CCCCC2)c(=O)n(C2CCCCC2)c1)c1cc(F)ccc1O`, the growth inhibition in test [1] is 98% (active); in test [4] it was 99% (active). Besides, the inhibition was 22% in test [2] and -2% in test [3]. In addition, the result in test [5], in test [6], in test [7] and in test [8] was inactive.
As to `Cc1[nH]c2ccccc2c(=O)c1-c1ccc(Cl)cc1`, the figures for the growth inhibition in test [1] and in test [4] were 91% (active) and 93% (active), respectively. Further, the inhibition is -1% in test [2] and 2% in test [3]. For the same molecule, the result in test [5], in test [6], in test [7] and in test [8] was inactive.
In the case of `O=C(/C=C/c1ccc(Cl)cc1)NCCCCCN1CCC(C(=O)Nc2ccc(Cl)cc2)CC1`, the growth inhibition in test [1] was -1%; in test [4], 99% (active). For the same molecule, the inhibition in test [2] is 27%; in test [3] it was 8%. Also, the result in test [5], in test [6], in test [7] and in test [8] was inactive.
As for `CCc1ccc(NC(=O)c2ccc(CN3CCCN(Cc4cccs4)CC3)cc2)cc1`, the figures for the growth inhibition in test [1] and in test [4] were -1% and 87% (active), respectively. Moreover, the results for the inhibition in test [2] and in test [3] were 57% (active) and 0%, respectively. Moreover, the result in test [5], in test [6], in test [7] and in test [8] was inactive.
`Cc1cc(N2CCCC2)nc(Nc2ccc(NC(=O)c3ccccc3)cc2)n1`: the growth inhibition was 65% (active) in test [1] and 100% (active) in test [4]. The figures for the inhibition in test [2] and in test [3] were 26% and -3%, respectively. For the same molecule, the result in test [5], in test [6], in test [7] and in test [8] was inactive.
As for `O=C(/C=C/c1ccc(Cl)c(Cl)c1)NCCCCCN1CCC(c2c[nH]c3cc(O)ccc23)CC1`, the growth inhibition was 2% in test [1] and 101% (active) in test [4]. For the same molecule, the inhibition in test [2] is 32%; in test [3], 3%. The result in test [5], in test [6], in test [7] and in test [8] was inactive.
Take `Cc1nn(-c2ccc(Cl)cc2)c2[nH]c(CN3CCN(c4cccc(Cl)c4)CC3)cc(=O)c12`: the growth inhibition in test [1] and in test [4] was 98% (active) throughout. Moreover, the inhibition was 0% in test [2] and -3% in test [3]. Further, the outcome in test [5], in test [6], in test [7] and in test [8] was inactive.
On to `Cc1cccc2[nH]c(-c3cccc(-c4cccc(NC(=O)Nc5ccc(F)c(F)c5F)c4)c3)nc12`, for which the growth inhibition was 99% (active) in test [1] and 100% (active) in test [4]. For the same molecule, the inhibition was 32% in test [2] and 4% in test [3]. The outcome in test [5], in test [6], in test [7] and in test [8] was inactive.
With `Cc1[nH]cc(Br)c(=O)c1-c1ccc(Oc2ccc(OC(F)(F)F)cc2)cc1`, the growth inhibition in test [1] is 92% (active); in test [4] it was 96% (active). Moreover, the results for the inhibition in test [2] and in test [3] were 22% and -2%, respectively. The result in test [5], in test [6], in test [7] and in test [8] was inactive.
With `CCNC(C)(C)CN(Cc1ccc(-c2ccc(C(F)(F)F)cc2)cc1)C(=O)Cn1c(SCc2ccc(F)cc2)nc(=O)c2c1CCC2`, the growth inhibition in test [1] was 94% (active); in test [4] it was 95% (active). Also, the inhibition in test [2] is 99% (active); in test [3], 2%. In addition, the outcome in test [5], in test [6], in test [7] and in test [8] was inactive.
Take `CCC[C@@H]([C@@H](CC1CCCCC1)C(=O)N[C@H](C(=O)Nc1nccs1)C(C)(C)SCCNC(=O)OCc1ccccn1)N(O)C=O`: the growth inhibition was 96% (active) in test [1] and 99% (active) in test [4]. In addition, the inhibition is 17% in test [2] and -5% in test [3]. The result in test [5], in test [6], in test [7] and in test [8] was inactive.
Take `COc1ccc(NC(=O)/C=C/c2cc(Br)ccc2F)cc1OCCN(C(C)C)C(C)C`: the growth inhibition was 14% in test [1] and 100% (active) in test [4]. The figures for the inhibition in test [2] and in test [3] were 22% and -3%, respectively. Further, the outcome in test [5], in test [6], in test [7] and in test [8] was inactive.
As for `CCCN1CCC(NCc2cn(C)nc2-c2ccc(Oc3ccccc3)cc2)CC1`, the values for the growth inhibition in test [1] and in test [4] were 44% and 88% (active), respectively. The values for the inhibition in test [2] and in test [3] were 34% and -3%, respectively. The result in test [5], in test [6], in test [7] and in test [8] was inactive.
As for `Cc1cc(OCc2ccccc2)c(OCc2ccccc2)cc1C(O)CN(C)Cc1ccccc1` (stereo not given), the growth inhibition was 87% (active) in test [1] and 96% (active) in test [4]. The inhibition in test [2] is 14%; in test [3], -2%. Moreover, the outcome in test [5], in test [6], in test [7] and in test [8] was inactive.
For the molecule `O=C(Nc1nc2cc(S(=O)(=O)NCCc3cccc(F)c3)ccc2n1CCCn1ccnc1)c1ccc(Cl)cc1`, the growth inhibition in test [1] was 8%; in test [4], 90% (active). Moreover, the inhibition is -24% in test [2] and 0% in test [3]. Moreover, the result in test [5], in test [6], in test [7] and in test [8] was inactive.
In the case of `CSc1nc2nc(C)c(Cc3cccc(F)c3)c(C)n2n1`, the results for the growth inhibition in test [1] and in test [4] were 45% and 87% (active), respectively. Further, the inhibition is 3% in test [2] and 0% in test [3]. The outcome in test [5], in test [6], in test [7] and in test [8] was inactive.
In the case of `COc1ccc(C(=O)CCC(=O)N(CCC2CCCN2C)Cc2ccc(-c3ccc(CNCCc4ccc(S(C)(=O)=O)cc4)cn3)cc2)cc1F` (stereo not given), the growth inhibition in test [1] was 45%; in test [4], 93% (active). Further, the figures for the inhibition in test [2] and in test [3] were 13% and -2%, respectively. Besides, the outcome in test [5], in test [6], in test [7] and in test [8] was inactive.
